# Results published in the supplement of paper PMC8728848.
# The entries come from a sample that favours the strongest signals as a whole.
# Experiments:
# Assay in all cases: glycan array binding signal (z-score within array); higher = stronger binding
# Details in all cases: glycan notation: IUPAC condensed, linker removed
# [1] = target: Fuc(a1-2)Gal(b1-3)GlcNAc(b1-3)[Fuc(a1-2)Gal(b1-3)GlcNAc(b1-6)]GalNAc
# In short: (§1)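 Glycan array data came from 3228 arrays in the Consortium for Functional Glycomics database, and only arrays with an available protein sequence were kept. Glycan names were put into IUPAC-condensed notation, and columns mapping to the same glycan were averaged. The binding signal is a within-array Z-score, averaged across arrays of one protein sequence run at different concentrations or buffers and across linkers. A negative Z-score can be read as non-binding.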
# [2] = target: Fuc(a1-2)Gal(b1-3)GlcNAc(b1-3)[Neu5Ac(a2-6)Gal(b1-4)GlcNAc(b1-6)]Gal(b1-4)Glc
# In short: as §1
# [3] = target: Fuc(a1-2)[Gal(a1-3)]Gal(b1-4)GlcNAc
# In short: as §1
# [4] = target: Fuc(a1-2)[Gal(a1-3)]Gal(b1-4)GlcNAc(b1-2)Man
# In short: as §1
# [5] = target: Fuc(a1-3)[Gal(b1-4)]GlcNAc(b1-2)Man
# In short: as §1
# [6] = target: Gal(a1-3)Gal(b1-3)GlcNAc
# In short: as §1
# [7] = target: Gal(a1-3)Gal(b1-4)GlcNAc(b1-2)Man(a1-3)[Gal(a1-3)Gal(b1-4)GlcNAc(b1-2)Man(a1-6)]Man(b1-4)GlcNAc(b1-4)GlcNAc
# In short: as §1
# [8] = target: Gal(a1-3)Gal(b1-4)[Fuc(a1-3)]GlcNAc(b1-2)Man(a1-3)[Gal(a1-3)Gal(b1-4)[Fuc(a1-3)]GlcNAc(b1-2)Man(a1-6)]Man(b1-4)GlcNAc(b1-4)GlcNAc
# In short: as §1
# [9] = target: Gal(a1-6)Glc
# In short: as §1
# [10] = target: Gal(b1-3)GalNAc(b1-3)Gal(a1-4)Gal(b1-4)Glc
# In short: as §1
# [11] = target: Gal(b1-3)GlcNAc(b1-3)Gal(b1-3)GlcNAc
# In short: as §1
# [12] = target: Gal(b1-3)GlcNAc(b1-6)GalNAc
# In short: as §1
# [13] = target: Gal(b1-3)GlcNAc(b1-6)[Gal(b1-3)]GalNAc
# In short: as §1
# [14] = target: Gal(b1-4)GlcNAc(b1-2)Man(a1-3)[Gal(b1-4)GlcNAc(b1-2)Man(a1-6)]Man(b1-4)GlcNAc(b1-4)GlcNAc
# In short: as §1
# [15] = target: Gal(b1-4)GlcNAc(b1-2)Man(a1-3)[Gal(b1-4)GlcNAc(b1-2)Man(a1-6)][Gal(b1-4)GlcNAc(b1-4)]Man(b1-4)GlcNAc(b1-4)[Fuc(a1-6)]GlcNAc
# In short: as §1
# [16] = target: Gal(b1-4)GlcNAc(b1-2)Man(a1-3)[Man(a1-6)]Man(b1-4)GlcNAc(b1-4)GlcNAc
# In short: as §1
# [17] = target: Gal(b1-4)GlcNAc(b1-2)Man(a1-6)[Man(a1-3)]Man(b1-4)GlcNAc(b1-4)GlcNAc
# In short: as §1
# [18] = target: Gal(b1-4)GlcNAc(b1-2)[Gal(b1-4)GlcNAc(b1-6)]Man(a1-6)[GlcNAc(b1-4)][Gal(b1-4)GlcNAc(b1-2)[Gal(b1-4)GlcNAc(b1-4)]Man(a1-3)]Man(b1-4)GlcNAc(b1-4)[Fuc(a1-6)]GlcNAc
# In short: as §1
# [19] = target: Gal(b1-4)GlcNAc(b1-3)Gal(b1-4)GlcNAc(b1-2)Man(a1-3)[Gal(b1-4)GlcNAc(b1-3)Gal(b1-4)GlcNAc(b1-2)Man(a1-6)]Man(b1-4)GlcNAc(b1-4)GlcNAc
# In short: as §1
# [20] = target: Gal(b1-4)GlcNAc(b1-3)Gal(b1-4)GlcNAc(b1-2)[Gal(b1-4)GlcNAc(b1-3)Gal(b1-4)GlcNAc(b1-6)]Man(a1-6)[Gal(b1-4)GlcNAc(b1-3)Gal(b1-4)GlcNAc(b1-2)Man(a1-3)]Man(b1-4)GlcNAc(b1-4)GlcNAc
# In short: as §1
# [21] = target: Gal(b1-4)GlcNAc(b1-3)Gal(b1-4)[Fuc(a1-3)]GlcNAc(b1-3)Gal(b1-4)[Fuc(a1-3)]GlcNAc
# In short: as §1
# [22] = target: Gal(b1-4)GlcNAc(b1-3)[Gal(b1-4)GlcNAc(b1-6)]GalNAc
# In short: as §1
# [23] = target: Gal(b1-4)GlcNAc(b1-6)[Gal(b1-4)GlcNAc(b1-3)]GalNAc
# In short: as §1
# [24] = target: GalNAc(b1-3)GalNAc
# In short: as §1
# [25] = target: GalNAc(b1-4)Gal(b1-4)Glc
# In short: as §1
# [26] = target: Glc(a1-4)Glc(a1-4)Glc(a1-4)Glc
# In short: as §1
# [27] = target: Glc(b1-4)Glc
# In short: as §1
# [28] = target: GlcA(b1-3)Gal
# In short: as §1
binder,measurement,setting,value
"NPA (Narcissus pseudonarcissus), C0HM45 (protein) DNILYSGETLSPGEFLNNGRYVFIMQEDCNLVLYDVDKPIWATNTGGLDRRCHLSMQSDGNLVVYSPRNNPIWASNTGGENGNYVCVLQKDRNVVIYGTARWATGTNIH",glycan array binding signal (z-score),[1],-0.124
same,glycan array binding signal (z-score),[2],-0.142
same,glycan array binding signal (z-score),[3],-0.152
same,glycan array binding signal (z-score),[4],-0.132
same,glycan array binding signal (z-score),[5],-0.131
same,glycan array binding signal (z-score),[6],-0.133
same,glycan array binding signal (z-score),[7],2.1
same,glycan array binding signal (z-score),[8],-0.056
same,glycan array binding signal (z-score),[9],-0.147
same,glycan array binding signal (z-score),[10],-0.135
same,glycan array binding signal (z-score),[11],-0.148
same,glycan array binding signal (z-score),[12],-0.144
same,glycan array binding signal (z-score),[13],-0.051
same,glycan array binding signal (z-score),[14],0.602
same,glycan array binding signal (z-score),[15],-0.143
same,glycan array binding signal (z-score),[16],1.71
same,glycan array binding signal (z-score),[17],3.12
same,glycan array binding signal (z-score),[18],-0.141
same,glycan array binding signal (z-score),[19],0.034
same,glycan array binding signal (z-score),[20],-0.104
same,glycan array binding signal (z-score),[21],-0.144
same,glycan array binding signal (z-score),[22],-0.201
same,glycan array binding signal (z-score),[23],-0.141
same,glycan array binding signal (z-score),[24],-0.153
same,glycan array binding signal (z-score),[25],-0.129
same,glycan array binding signal (z-score),[26],-0.139
same,glycan array binding signal (z-score),[27],-0.152
same,glycan array binding signal (z-score),[28],-0.148
